Source: PubChem BioAssay
Most compounds without a hit are left out; they make up all but 7.9% or so of the library.
HT1080 IDH1KD tx: toxicity to HT-1080 IDH1 knockdown cells (counter line); AID 686971; HT-1080 IDH1 knockdown viability, ATP luminescence, 48 h; 360,000 compounds, 2% hits; Potency, µM (series often up to 46.1 µM), usual class: cytotoxic
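HT-1080-IDH1KD cells (IDH1 knocked down), 750/well in RPMI with 5% FBS, treated with compound 48 h at 37 degrees C. Viability by CellTiter-Glo luminescence, normalised to DMSO and no-cell wells; concentration-response curves classed.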
HT1080NT lethal: kills 2HG-producing HT-1080-NT fibrosarcoma cells | HT-1080-NT fibrosarcoma viability, CellTiter-Glo ATP luminescence, 48 h | Potency, µM (top dose mostly 46.1 µM), usual class: cytotoxic | 360,000 compounds, 1.6% hits | AID 686970;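 also: NT is the 2HG producing partner of a matched IDH1 knockdown line; nearly all actives have a fitted effect of over 55% in size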
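A 48-hour cytotoxicity screen used HT-1080-NT cells plated 2 hours before compound delivery. ATP-based CellTiter-Glo luminescence measured viability, normalized to DMSO and no-cell controls.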
MCF10A rereplic: inducers of DNA re-replication in MCF 10A breast cells. 350,000 compounds, 2.9% hits. MCF 10A DNA re-replication, Hoechst nuclear intensity, 48 h. AID 624296. Potency, µM (highest dose often 46.1 µM), actives largely listed as activators; also: nearly all actives have a fitted effect of over 50% in size
SW480 rereplic: DNA re-replication induction in SW480 cells; Potency, µM (series often up to 46.1 µM), actives largely listed as activators; SW480 DNA re-replication, Hoechst DNA content imaging, 48 h; AID 624297; 340,000 compounds, 1.8% hits; also: nearly all actives have a fitted effect of over 55% in size
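DNA re-replication was detected as more nuclei of elevated Hoechst intensity after 48 hr exposure to compound (23 nL pinned per well of 250 cells).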
KB-V1 MDR tox: kills drug-selected multidrug resistant KB-V1 cells | KB-V1 MDR cells viability, CellTiter-Glo, 72 h | Potency, µM (series often up to 46.1 µM), usual class: cytotoxic | 400,000 compounds, 3.4% hits | AID 1347076; also: nearly all actives have a fitted effect of over 60% in size
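In this primary screen, KB-V1 cells overexpressing P-gp are incubated with library compounds (lowest to highest concentration) for 72 h at 37 degrees C before a luminescent ATP viability read.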
KB-3-1 cytotox: KB-3-1 parental cell cytotoxicity. KB-3-1 viability, CellTiter-Glo ATP luminescence, 72 h. Potency, µM (series often up to 46.1 µM), actives largely listed as cytotoxic. 400,000 compounds, 1.4% hits; also: nearly all actives have a fitted effect of over 60% in size
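Parental KB-3-1 adenocarcinoma cells in phenol-red-free DMEM with 10% FBS were pin-treated with compounds at several concentrations, incubated 72 h at 37 °C, and viability read by CellTiter-Glo luminescence; concentration-effect curves were fitted after normalization.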
Large screens that a line does not name were inactive. Calls follow the shape of the dose curve; as a rule, active = well fitted curve in the direction sought with a large enough effect; inconclusive = small, poorly fitted or top-dose-only effect, or another doubt; inactive = no such curve, though single readings can be large; an effect the other way counts as inactive or inconclusive.

C/C(CC1CC(C)OC1=O)=N\NC(N)=S (stereo not given)	SW480 rereplic inconclusive
CCNC(=O)/C(C#N)=C/c1c(N2CCN(C)CC2)nc2c(C)cccn2c1=O	SW480 rereplic inconclusive
N#Cc1ccc(OCC(=O)Nc2ccc(N3CCCC3)cc2)cc1	none
CCCCCCC[N+](CC)(CC)CCCCc1ccc(Cl)cc1	HT1080 IDH1KD tx 6.5µM, HT1080NT lethal 6.5µM, MCF10A rereplic inconclusive, KB-3-1 cytotox inconclusive
CCn1cc(C(=O)NCc2ccc(C)cc2)c(=O)c2cc(S(=O)(=O)N3CCC(C)CC3)ccc21	none (no result: HT1080 IDH1KD tx, HT1080NT lethal, MCF10A rereplic, SW480 rereplic)
COc1ccccc1NC(=O)COc1ccc(/C=N/NS(=O)(=O)c2ccc(C)cc2)cc1	MCF10A rereplic inconclusive
COc1ccc(/C=N/NC(=O)c2ccc(CN3c4cccc5cccc(c45)S3(=O)=O)cc2)cc1	none
COC1=Nc2ccccc2N2CCN=C12	HT1080 IDH1KD tx inconclusive (no result: MCF10A rereplic, SW480 rereplic)
CCN(c1ccccc1)S(=O)(=O)c1ccc(OC)c(NC(=O)C2CCC2)c1	HT1080 IDH1KD tx inconclusive, MCF10A rereplic 18.4µM, SW480 rereplic inconclusive (no result: KB-V1 MDR tox, KB-3-1 cytotox)
O=C(c1c(Cl)nc2sccn12)N1CCN(c2cccc(Cl)c2)CC1	HT1080 IDH1KD tx 3.26µM, HT1080NT lethal inconclusive, MCF10A rereplic 4.11µM, SW480 rereplic 2.91µM, KB-V1 MDR tox inconclusive, KB-3-1 cytotox 1.64µM
C[C@@H](NC(=O)c1ncn(C)c1C(=O)N[C@H](C)c1ccccc1)c1ccccc1	none
COc1ccc(NC(=O)CSCc2cc(=O)n3ccsc3n2)cc1	KB-3-1 cytotox inconclusive
Cc1c(C(=O)Nc2ccccn2)oc2ccccc12	HT1080 IDH1KD tx inconclusive, MCF10A rereplic inconclusive, KB-V1 MDR tox 10µM
CCNC(=O)C1CCCN(C(=O)c2cc(F)cc(F)c2)CC1 (stereo not given)	HT1080NT lethal inconclusive (no result: MCF10A rereplic, SW480 rereplic)
Cc1ccc(CNS(=O)(=O)NCc2ccccc2F)cc1	none
O=C(CNC(=O)c1ccc(Cl)cc1)OC1CCOC1=O (stereo not given)	none
CCCCNc1c(-c2ccc(SC(C)CC)c(OC)c2)nc2ccc(Cl)cn12 (stereo not given)	MCF10A rereplic 23µM, SW480 rereplic 21µM
CC(C(=O)N1CCc2ccccc21)N1CCc2ccccc2C1 (stereo not given)	KB-V1 MDR tox 14.6µM
Cc1ccc(-c2nnc(SCC(=O)N/N=C/c3c(C)nn(-c4ccccc4)c3C)n2-c2ccc(C)cc2)cc1	KB-V1 MDR tox 21µM, KB-3-1 cytotox inconclusive
COCCN1C(=O)N(c2ccc(OC)cc2)C(=O)C1CC(=O)Nc1cccc(F)c1 (stereo not given)	MCF10A rereplic 0.92µM
C/C(=N\Nc1cc(C)nc(-c2ccccc2)n1)c1cccc([N+](=O)[O-])c1	MCF10A rereplic 0.73µM
Cc1ccc(C(=O)Nc2nccc(-c3cccs3)n2)cc1	none
Fc1cccc(C2CC(c3cccc(Br)c3)Nc3nnnn32)c1 (stereo not given)	MCF10A rereplic inconclusive
COc1ccc(CC(=O)OCC(=O)c2c[nH]c3ccccc23)cc1	none
Cn1c(=O)c2c(ncn2Cc2ccc(Cl)c(Cl)c2)n(C)c1=O	KB-V1 MDR tox 2.59µM, KB-3-1 cytotox inconclusive
CC(=O)n1c2ccccc2c2c1c1ccccc1n2C	HT1080 IDH1KD tx inconclusive, HT1080NT lethal 23µM, MCF10A rereplic inconclusive
CC1CCCN(c2nc(NCc3ccco3)nc(N)c2[N+](=O)[O-])C1 (stereo not given)	HT1080NT lethal inconclusive, KB-V1 MDR tox 15µM (no result: SW480 rereplic)
O=C(N/N=C/c1ccc([N+](=O)[O-])s1)c1cccc(Br)c1	HT1080 IDH1KD tx 21µM, HT1080NT lethal 12µM, MCF10A rereplic inconclusive, SW480 rereplic 10µM, KB-V1 MDR tox inconclusive
